Laboratory results: the supplement of paper PMC6555819

Columns and labels:
Experiment in all cases: PBM binding z-score (relative to random genomic background probes); higher = stronger binding; sequences stand for … in GC…GCGATTGACAGCGTAGAATGAAGG
[1] = tested on: FXR:RXRa (NR concentration 270 nM, RXRa partner concentration 90 nM)
In short: (§1)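 Random background probes are the reference for binding z-scores. These scores derive from regression-normalized fluorescence on custom Agilent 4×180K protein-binding microarrays incubated 1 h with ligand-free nuclear receptor dimers. Binding was detected with antibodies against each partner (one per run).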

[2] = tested on: LXRa:RXRa (NR concentration 270 nM, RXRa partner concentration 90 nM)
In short: as §1

[3] = tested on: LXRa homodimer (NR concentration 270 nM)
In short: as §1

[4] = tested on: LXRb:RXRa (NR concentration 270 nM, RXRa partner concentration 90 nM)
In short: as §1

[5] = tested on: LXRb homodimer (NR concentration 270 nM)
In short: as §1

[6] = tested on: PPARa:RXRa (NR concentration 270 nM, RXRa partner concentration 90 nM)
In short: as §1

[7] = tested on: PPARg:RXRa (NR concentration 180 nM, RXRa partner concentration 90 nM)
In short: as §1

[8] = tested on: PPARg:RXRa 270nM:90nM, anti-RXR (NR concentration 270 nM, RXRa partner concentration 90 nM)
In short: as §1

[9] = tested on: PPARg:RXRa 30nM:10nM, anti-RXR (NR concentration 30 nM, RXRa partner concentration 10 nM)
In short: as §1

[10] = tested on: PPARg:RXRa 90nM:30nM, anti-RXR (NR concentration 90 nM, RXRa partner concentration 30 nM)
In short: as §1

[11] = tested on: PPARg:RXRa DBDmut IVT, anti-RXR (DBD mutation: RXRa K156A/R161A, NR concentration 270 nM, RXRa partner concentration 90 nM)
In short: as §1

[12] = tested on: PPARg:RXRa IVT, anti-PPARg (NR concentration 270 nM, RXRa partner concentration 90 nM)
In short: as §1

[13] = tested on: PPARg DBDmut:RXRa IVT, anti-PPARg (DBD mutation: PPARg1 K132A/R137A, NR concentration 270 nM, RXRa partner concentration 90 nM)
In short: as §1

[14] = tested on: PPARg DBDmut IVT, anti-PPARg (DBD mutation: PPARg1 K132A/R137A, NR concentration 270 nM)
In short: as §1

[15] = tested on: PPARg homodimer (NR concentration 180 nM)
In short: as §1

[16] = tested on: PXR:RXRa (NR concentration 270 nM, RXRa partner concentration 90 nM)
In short: as §1

[17] = tested on: PXR homodimer (NR concentration 270 nM)
In short: as §1

[18] = tested on: RARa:RXR (NR concentration 270 nM, RXRa partner concentration 90 nM)
In short: as §1

[19] = tested on: RARa homodimer (NR concentration 270 nM)
In short: as §1

[20] = tested on: RARb:RXRa (NR concentration 270 nM, RXRa partner concentration 90 nM)
In short: as §1

| Sequence | PBM binding z-score [1] | PBM binding z-score [2] | PBM binding z-score [3] | PBM binding z-score [4] | PBM binding z-score [5] | PBM binding z-score [6] | PBM binding z-score [7] | PBM binding z-score [8] | PBM binding z-score [9] | PBM binding z-score [10] | PBM binding z-score [11] | PBM binding z-score [12] | PBM binding z-score [13] | PBM binding z-score [14] | PBM binding z-score [15] | PBM binding z-score [16] | PBM binding z-score [17] | PBM binding z-score [18] | PBM binding z-score [19] | PBM binding z-score [20] |
| --- | --- | --- | --- | --- | --- | --- | --- | --- | --- | --- | --- | --- | --- | --- | --- | --- | --- | --- | --- | --- |
| CCTCGGAGGACAACAGGAGGTCAGAGCAGCCAGA | 1.3 | 1.9 | 1.9 | 1.4 | -0.432 | 2.01 | 0.586 | 0.217 | -0.349 | -0.371 | -0.204 | 0.388 | -0.931 | -1.16 | 1.41 | 2.05 | 0.438 | 2.23 | 0.698 | 2.87 |
| CAAACTAGGTCAAGGTCGAAGTCGGTTTGTGCCA | 4.68 | 3.03 | 0.706 | 2.37 | -0.00931 | 5.05 | 8.77 | 7.1 | 5.52 | 7.19 | 8.51 | 8.63 | 2.92 | 2.06 | 3.02 | 2.71 | 0.704 | 3.14 | 0.902 | 4.47 |
| CAAACGAGGGCATGAGTTGATAGCAAATGCCGAT | 0.718 | 0.454 | -0.447 | 0.313 | -0.289 | 1.86 | 1.7 | 1.88 | 0.402 | 1.12 | 2.71 | 2.88 | 0.524 | -0.353 | 0.909 | 0.572 | -0.0239 | 0.752 | -0.274 | 2.24 |
| CCAACTAGGTCAAGGACAGTGAATCTCCGCACGC | 3.25 | 2.12 | 0.634 | 1.47 | 0.422 | 3.96 | 6.59 | 5.37 | 3.19 | 4.79 | 7.53 | 7.55 | 1.93 | 1.81 | 2.38 | 1.23 | 0.209 | 2.01 | 1.21 | 3.98 |
| AGAACGAGGACAATGAGTTGATAGCACGGGTGGC | -0.125 | -0.562 | -0.33 | -0.706 | -0.434 | -0.365 | 1.06 | -0.0649 | -0.0875 | -0.147 | 1.03 | 0.378 | -0.192 | -0.367 | 0.00958 | 0.277 | 1.99 | -0.176 | 0.102 | 0.775 |
| GCTAGTTGGTCAGTGAAAGGTCACACACCGGTCG | 3.55 | 4.39 | 4.49 | 3.7 | 0.467 | 4.43 | 4.64 | 5.57 | 3.93 | 5.67 | 1.21 | 2.97 | 0.254 | 0.307 | 3.99 | 5.13 | 1.02 | 5.89 | 1.88 | 4.27 |
| CCTAGTTGGTCGGGAGGTCACACACCGGATATGA | 3.79 | 3.32 | 2.67 | 3.48 | 1.04 | 3.89 | 2.12 | 2.73 | 0.776 | 2.07 | -0.134 | 1.89 | 0.253 | 0.694 | 3.59 | 4.29 | 2.4 | 4.55 | 2.58 | 3.47 |
| TAATATAGGTAATACAGGTGAAAGTCGGCATCTA | 0.455 | 1.04 | 0.599 | 0.603 | 0.797 | 2.57 | 3.18 | 3 | 2 | 2.17 | 5.72 | 5.56 | 2.44 | 1.91 | 1.32 | 0.362 | 0.607 | 0.476 | 1.83 | 0.621 |
| TCGAGTAGGTTACCATTGGGGCATTCAGCTTTCT | 0.101 | 1.68 | -0.373 | 0.964 | -0.492 | 0.792 | 0.0586 | 1.23 | 0.995 | 1.17 | 3.26 | 2.88 | -0.0492 | -0.763 | -0.00669 | 0.0838 | -0.677 | 0.409 | -0.577 | 0.817 |
| CGTCCAAGGTCTGCAGGTCAGTGAAAGCGACGTG | 0.149 | 0.12 | -0.428 | 0.0193 | -1.21 | 0.759 | -0.32 | 0.0368 | -0.45 | -0.257 | 0.404 | 0.652 | -0.578 | -0.887 | 0.2 | 0.243 | -0.548 | 0.466 | -0.728 | 2.16 |
| AATACAGGGTCATGGTAGGCCAGAGTACGCACAG | 7.24 | 6.51 | 2.02 | 4.67 | 1.09 | 6.07 | 6.85 | 6.13 | 2.87 | 4.97 | 2.45 | 4.41 | 2.48 | 1.13 | 3.31 | 4.8 | 0.859 | 5.21 | 1.28 | 4.25 |
| ATACCAAGGTGATCGTGAGGTCGTTTATACTAAC | 1.68 | 1.66 | 1.35 | 1.74 | 0.0373 | 1.69 | 0.492 | 0.454 | -0.0827 | 0.159 | 0.676 | 1.12 | 0.496 | 0.607 | 0.889 | 3.27 | 2.05 | 2.19 | 0.982 | 1.51 |
| ACTATTAGTTGACTTAGGGCAACGGATACGACGC | 0.165 | 0.158 | 0.172 | -0.137 | 0.447 | -0.22 | 0.94 | 0.192 | 0.24 | 0.227 | 0.00929 | 0.309 | 1.35 | 1.09 | 0.328 | 0.113 | 0.452 | 0.313 | 0.0802 | 0.718 |
| TAGCCTAGGTCATGGGCCAGTATGCCACGCGAAC | 4.69 | 3.46 | 0.00314 | 2.02 | -0.474 | 4.18 | 4.02 | 3.65 | 0.999 | 2.81 | 1.9 | 3.62 | -0.369 | 0.218 | 1.49 | 1.42 | -0.923 | 2.53 | -0.739 | 3.93 |
